# IL1B secr inh: inflammasome signaling inhibition, IL-1 beta readout. activity change, % at 57.5 µM. actives 4.7% (n = 360,000). THP-1 LPS/ATP IL-1B secretion, AlphaLISA, 16 h; active compounds read low; in the data active = activity change below about -50%; inconclusive = mostly about -30% to -49%
#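 Secreted IL-1B measured by AlphaLISA bead assay after 16 h compound exposure of THP-1 cells; compounds (final up to 57.5 uM) added 1 h before LPS (250 ng/mL) and ATP (1.25 mM) stimulation; lower signal means less secretion.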
# DT40 TDP1 CPT: DT40-hTDP1 cell growth loss with CPT; chicken DT40 Tdp1-/-;hTDP1 cells + 20 nM CPT, ATP luminescence, 48 h; actives 12% (n = 420,000); Potency, µM (titrated, usually from 46.2 µM), inactives show at the top dose activity change, negative = growth inhibition, usual class: inhibitors; note: potency is the fitted concentration of half-maximal effect; nearly all actives have a fitted effect of over 55% in size
#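 Chicken DT40 Tdp1-/- cells complemented with human TDP1, 400 cells/well, exposed to compounds plus 20 nM camptothecin for at least 48 h at 37 C; viability read as ATP content by CellTiter-Glo luminescence.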
# DT40 TDP1 no CPT: qHTS for Inhibitors of human tyrosyl-DNA phosphodiesterase 1 (TDP1): qHTS in cells in absence of CPT; DT40 Tdp1-/- hTDP1 cells, no CPT, ATP luminescence, 48 h; Potency, µM (top dose mostly 46.2 µM), without a hit: at the top dose activity change, negative = growth inhibition, actives largely listed as inhibitors; actives 15% (n = 420,000); note: potency is the fitted concentration of half-maximal effect; nearly all actives have a fitted effect of over 55% in size
#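 Stably hTDP1-transfected Tdp1-null chicken DT40 cells were treated with library compounds minus camptothecin and grown for at least 48 hr at 37 °C, after which cellular ATP was quantified by luminescence.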
# HT1080-NT tox: kills 2HG-producing HT-1080-NT fibrosarcoma cells; actives 1.6% (n = 360,000); Potency, µM (highest dose often 46.1 µM), without a hit: at the highest dose activity, negative = less viability, hits mostly cytotoxic; HT-1080-NT fibrosarcoma viability, CellTiter-Glo ATP luminescence, 48 h; AID 686970;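 note: NT is the 2HG producing partner of a matched IDH1 knockdown line; potency is the fitted concentration of half-maximal effect; 0% = DMSO-treated cells and -100% = media-only wells without cells; nearly all actives have a fitted effect of over 55% in size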
#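 Read-out is CellTiter-Glo luminescence after 10 minutes at room temperature, following 48 hours' compound treatment of HT-1080-NT cells (750 cells/well, RPMI, 5% FBS, 37 degrees C).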
# HT1080 IDH1KD tx: toxicity to HT-1080 IDH1 knockdown cells (counter line); HT-1080 IDH1 knockdown viability, ATP luminescence, 48 h; Potency, µM (titrated, usually from 46.1 µM), without a hit: top-dose activity, negative = toxicity, hits mostly cytotoxic; actives 2% (n = 360,000);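 note: potency is the fitted concentration of half-maximal effect; 0% = DMSO wells and -100% = cell-free medium wells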
#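 Cytotoxicity counter-line: IDH1KD HT-1080, 48 h, CellTiter-Glo. Curves classed by r2, magnitude and activity.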
# The depositor's hits bear a star; u = inconclusive; x = not tested or not shown; ! = a repeat was not active; [ ] = another dose, or the depositor's remark. An excerpt weighted towards active compounds, which were near 19% of everything screened. Unless noted, calls come from the whole dose curve; as a rule, active = well fitted curve in the direction sought with a large enough effect; inconclusive = small, poorly fitted or top-dose-only effect, or another doubt; inactive = no such curve, though single readings can be large; an effect the other way counts as inactive or inconclusive. Unless noted, % is set by controls: 0 for no effect and ±100 for the full control effect.
SMILES,IL1B secr inh,DT40 TDP1 CPT,DT40 TDP1 no CPT,HT1080-NT tox,HT1080 IDH1KD tx
Cc1onc(-c2c(Cl)cccc2Cl)c1C(=O)N1CCCc2ccccc21,6.7,20.6µM*,20.6µM*,-26.1%,-22.6%
CCOc1ccccc1CN1CCN(CCCn2cccn2)CC1CCO (stereo unspecified),12.3,-1.9%,-24.2%,3.8%,1.8%
CCOc1ccc(CN2CCN(CCCc3ccccc3)CC2CCO)cc1 (stereo unspecified),-51.7*,u,u,-14.9%,-4.7%
Cc1ccc(-c2nnc(-c3ccccc3)o2)cc1,21.8,-21.7%,u,-1.9%,-3.2%
COc1ccccc1/C=C\C(=O)NCC(=O)N/N=C/c1cccc(OC)c1O,183.1,7.31µM*,7.31µM*,u,14.6µM*
Cc1ccc(OC(F)F)c(NC(=O)Nc2cccc(C(F)(F)F)c2)c1,-98.6*,12.6µM*,u,u,u
O=S(=O)(NCCCN1CCOCC1)c1ccc2ccccc2c1,-21.8,-16.0%,-15.7%,7.8%,-1.4%
NC(=O)c1c(-c2ccccc2)oc2ccc(O)cc12,0.0,-22.7%,-13.6%,-5.2%,6.1%
CCc1nnc(NC(=O)CSc2nnc(COc3ccccc3)n2-c2ccc(C)cc2)s1,47.1,u,-25.6%,9.1%,3.6%
Nc1ccccc1C(=O)Nc1cccc(C(=O)O)c1,2.4,-19.0%,-11.4%,0.0%,-1.7%
COc1ccccc1N1C(=O)c2cccc3c(C(=O)O)ccc(c23)C1=O,11.4,-13.5%,-22.9%,3.1%,13.3%
COc1ccc(-c2cc(N)n(S(=O)(=O)c3ccc(F)cc3)n2)cc1OC,2.7,18.4µM*,11.6µM*,-1.5%,-0.5%
Oc1ccc(C[C@H]2CNC(=S)N2CC2CCCN2C[C@H](Cc2ccc(O)cc2)N2C[C@H](Cc3ccccc3)N(CCc3ccccc3)C2=S)cc1 (stereo partly specified),-21.6,u,20.6µM*,-6.3%,-3.0%
O=[N+]([O-])c1cccc(S(=O)(=O)N/N=C/c2ccc(O)cc2)c1,0.0,-0.6%,-6.2%,-12.7%,3.4%
Cc1[nH]c2ccccc2c1C(=O)NS(=O)(=O)Nc1ccc(Cl)cc1,17.3,8.3%,0.3%,-2.8%,-1.0%
COc1cc(/C=N/NC(=O)COc2cc(C)cc(C)c2)ccc1OS(=O)(=O)c1ccc(C)cc1,3.0,16.4µM*,6.51µM*,-0.7%,-10.6%
COc1cccc(/C=N/NC(=O)CNC(=O)CCc2ccccc2)c1O,232.2,u,u,u,20.6µM*
O=C(NCc1ccco1)c1cnn2c(C(F)(F)F)cc(-c3cccs3)nc12,-15.6,14.6µM*,20.6µM*,-16.1%,-11.7%
COc1ccc(NC(=O)CSc2nnc(C3CC3)n2-c2ccccc2)cc1,-5.3,-16.2%,-6.0%,8.3%,4.7%
O=C(C1CCCN(S(=O)(=O)c2cccs2)C1)N1CCN(c2ccccc2F)CC1 (stereo unspecified),x,23.1µM*,14.6µM*,x,x
CCOC(=O)[C@@H]1[C@H]2COc3ccccc3[C@@H]2N2C(=O)N(c3cccc(F)c3)C(=O)[C@]12C,1.2,-2.3%,-8.8%,0.0%,6.3%
Cc1ccc(C(C)C)c(OCc2nn(CC(=O)c3ccc(OC(F)F)cc3)c3[n+]2CCCCC3)c1,-107.4*,0.581µM*,0.581µM*,14.6µM*,18.4µM*
COc1c(CO)cc(CO)cc(CO)c1=O,x,3.6%[9.04 µM],-10.6%[9.04 µM],x,x
CCOC(=O)[C@H]1[C@H]2COc3ccccc3[C@@H]2N2C(=O)c3cc(Br)ccc3NC(=O)[C@@]12C,u,-15.4%,-3.3%,0.3%,-1.2%
COc1ccc(C(=O)Nc2ccccc2-c2nc3ccccc3s2)c(OC)c1,x,18.4µM*,16.4µM*,x,x
SMILES,IL1B secr inh,DT40 TDP1 CPT,DT40 TDP1 no CPT,HT1080-NT tox,HT1080 IDH1KD tx
CC(=O)N1CCN(Cc2nc3cc(NC(=O)COc4ccccc4)ccc3n2C)CC1,26.5,-10.9%,-10.9%,19.3%,11.8%
COC(=O)c1ccc(COc2ccc(C(C)(C)C)cc2)o1,-8.7,u,u,5.4%,5.5%
Cc1ccc(C(C)C)c(OCC(=O)NNCC(=O)Nc2cccc(F)c2)c1,u,14.6µM*,14.6µM*,-0.1%,-8.4%
O=C(O)COc1ccc2c(c1)O/C(=C\c1cccs1)C2=O,-3.8,-13.1%,-3.1%,0.7%,12.2%
CCOC(=O)c1c(C)c(C(=O)Nc2ccc3c(c2)OCCO3)c(C)n1CC,16.2,10µM*,11.2µM*,u,u
O=C(c1ccc(Cl)cc1)N1CCN(c2ccc(F)cc2)CC1,-27.8,u,u,-1.6%,12.6%
Cc1cccc(NS(=O)(=O)c2ccc3c(c2)CCN3C(=O)C2CC2)c1C,x,20.6µM*,23.1µM*,x,x
Cc1ccc(N2C(=O)C(CN3CCOCC3)C2c2ccccc2)cc1 (stereo unspecified),28.0,u,14.6µM*,1.6%,-2.8%
O=C(COc1cc2oc(=O)cc(-c3ccccc3)c2cc1Cl)NCCN1CCOCC1,23.2,4.11µM*,7.31µM*,-8.8%,1.1%
Cc1ccc(F)cc1NC(=O)CSc1nnc(CNC(=O)c2ccco2)n1C,19.9,-19.1%,-8.4%,-5.5%,-9.4%
CSc1ccc(CN(C)C(=O)c2cc(S(=O)(=O)NCc3ccccc3)ccc2C)cc1,u,u,20.6µM*,u,u
Cc1ccc(C)c(N2CCN(C(=O)c3csc(C)c3C)CC2)c1,-10.4,u,u,-17.7%,-3.1%
O=C1Nc2ccccc2C12OCC1(CO2)COC2(OC1)C(=O)Nc1ccccc12 (stereo unspecified),-12.7,-21.7%,-28.8%,-24.5%,-22.7%
COc1c2ccoc2nc2c(OC)c(O[C@@H]3O[C@H](C)[C@@H](O)[C@@H](O)[C@H]3O)ccc12,x,6.0%[9.04 µM],-13.3%[9.04 µM],x,x
Cc1ccc(OC(C)C(=O)N/N=C/c2ccccn2)cc1 (stereo unspecified),0.0,u,u,-23.8%,u
C1=CC2=NC34CCCCC3CC3=C(CCCC3)N4C2=CC1=NC1CCCCC1 (stereo unspecified),-97.6*,5.17µM*,5.17µM*,-11.8%,u
COc1ccc(S(=O)(=O)N2CCCCC2)cc1NC(=O)c1cc(C)on1,18.9,0.7%,-0.1%,-0.2%,1.5%
CCSc1cc(C)nc2ncnn12,8.2,-12.8%,7.1%,5.4%,5.2%
COC(=O)c1c(C)[nH]c(C(=O)C(C)OC(=O)c2cc(C)oc2C)c1C (stereo unspecified),8.1,u,16.4µM*,9.6%,-23.3%
Cc1ccc(C(C)C)c(OCC(=O)Nc2ccc3c(c2)nc(CN2CCCC2)n3C)c1,-50.4*,u,14.6µM*,16.4µM*,23.1µM*
